Data from PubChem BioAssay AID1259376 (The Scripps Research Institute Molecular Screening Center, 2018).
Screen size: about 4,700 compounds; about 360 (7.7%) were called active. The entries come from a sample that favours actives as a whole. A number with no mark means an inactive call.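 The calls were made as follows: active = inhibition above a cutoff derived from the DMSO control wells (cut at about 30% in these data); inactive = the rest.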

Test: AlphaScreen optical interference compounds, counter-screen for MITF inhibitor project, biochemical, triplicate (AID 1259376)
Conditions: LysRS AlphaScreen counterscreen, signal interference, at 2.6 µM, active compounds read high

| Compound | inhibition |
| --- | --- |
| CCN1CCc2nc3ccccc3c(C(=O)O)c2C1 | 4.31% |
| COc1ccc(CN2CCN(C(C)C)CC2)cc1 | 10.5% |
| COc1ccccc1CN1CCN(C(=O)Cc2ccccc2)CC1 | 7.15% |
| COc1cc(NC(=O)CCc2nc(C3=CCN(C)CC3)no2)cc(OC)c1OC | 34.2% (active) |
| COc1cccc(CN2CCN(Cc3ccccc3F)CC2)c1 | 16.6% |
